From PubChem
Shown is part of a subset that was picked to be rich in hits.
SARS PLpro yeast – qHTS of Yeast-based Assay for SARS-CoV PLP. Potency, µM (titrated, usually from 32.9 µM), usual class: activators. S. cerevisiae expressing SARS-CoV PLpro, growth rescue. 330,000 compounds, 0.19% hits; calls by dose curve; also: nearly all actives have a fitted effect of over 55% in size
AmpC no deterg – qHTS Inhibitors of AmpC Beta-Lactamase (assay without detergent); P00811; AmpC nitrocefin hydrolysis, absorbance 480 nm, 0.0001% Triton; Potency, µM (series often up to 57.1 µM), usual class: inhibitors; 330,000 compounds, 0.52% hits; also: nearly all actives have a fitted effect of over 20% in size
Target sequence (P00811 whole entry, looked up): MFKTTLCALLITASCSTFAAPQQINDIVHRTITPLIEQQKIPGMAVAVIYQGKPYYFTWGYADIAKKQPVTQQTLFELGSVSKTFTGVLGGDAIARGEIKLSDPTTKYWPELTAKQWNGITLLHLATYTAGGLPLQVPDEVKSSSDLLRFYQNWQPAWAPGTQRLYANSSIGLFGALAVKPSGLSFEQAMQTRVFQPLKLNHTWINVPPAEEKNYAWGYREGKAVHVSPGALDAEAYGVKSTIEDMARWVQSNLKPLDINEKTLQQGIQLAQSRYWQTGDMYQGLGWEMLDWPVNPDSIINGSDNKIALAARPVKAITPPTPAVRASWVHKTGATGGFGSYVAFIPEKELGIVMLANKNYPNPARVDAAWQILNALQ
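AmpC (5.3 nM in the dispensed reagent) in 20 mM phosphate pH 7.0 with 0.01% (detergent screen) or 0.0001% Triton X-100 was preincubated with compounds for 15 min at room temperature. Nitrocefin was then added from an 800 uM solution, and hydrolysis was followed at 480 nm.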
Shiga toxin inh – A qHTS for Small Molecule Inhibitors of Shiga Toxin | Vero cells, Shiga toxin protein synthesis inhibition reporter | inhibition, % at 38.7 µM | 290,000 compounds, 9.2% hits | AID 2315, 2010; in the data active = inhibition mostly above about 28%, no sharp cut-off; inactive = mostly below about 43%
AmpC detergent – qHTS Inhibitors of AmpC Beta-Lactamase (assay with detergent); AmpC hydrolysis of nitrocefin, absorbance 480 nm, 0.01% Triton; Potency, µM (highest dose often 114 µM), usual class: inhibitors; 370,000 compounds, 0.041% hits; also: nearly all actives have a fitted effect of over 25% in size
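AmpC (5.3 nM in the dispensed reagent) in 20 mM phosphate pH 7.0 with 0.01% (detergent screen) or 0.0001% Triton X-100 was preincubated with compounds for 15 min at room temperature. Nitrocefin was then added from an 800 uM solution, and hydrolysis was followed at 480 nm.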
AMA1 RON2 block – qHTS for Inhibitors of AMA1-RON; Towards Development of Antimalarial Drug Lead: Primary Screen; Plasmodium falciparum AMA1 (3D7) - RON2 peptide interaction; AlphaScreen AMA1-biotinylated RON2 peptide binding; Potency, µM (highest dose often 58.2 µM), usual class: inhibitors; 360,000 compounds, 0.2% hits; AID 720542, 2013; also: nearly all actives have a fitted effect of over 45% in size
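AMA1 (3D7) with his tag at 25 nM final met compounds first, then biotinylated RON2 peptide at 25 nM; detection used donor plus acceptor beads, 10 µg/mL apiece, read by AlphaScreen after 30 min at room temperature.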
Cycloheximide cs – Cycloheximide Counterscreen for Small Molecule Inhibitors of Shiga Toxin | 300,000 compounds, 12% hits | max response, % | cell reporter, cycloheximide protein synthesis inhibition counterscreen | AID 2314, 2010; in the data active = max response mostly above about 13%, no sharp cut-off; inactive = mostly below about 14%; also: read at 38.3 µM for the half of the compounds with a filed dose
Of the large screens only hits and unclear results are named; the others gave an inactive call. Unless noted, calls follow the shape of the dose curve; as a rule, active = well fitted curve in the direction sought with a large enough effect; inconclusive = small, poorly fitted or top-dose-only effect, or another doubt; inactive = no such curve, though single readings can be large; an effect the other way counts as inactive or inconclusive.

C=CCn1c(SCC(=O)NC2CC2)nnc1-c1cccc(OC)c1	AmpC detergent inconclusive (no result: SARS PLpro yeast)
COc1ccc(NC(=O)CCN2CCN(S(=O)(=O)c3ccc(Cl)cc3)CC2)cc1	none
Cc1ccc(-n2ncc(C#N)c2N)cc1	none
O=C(COC(=O)c1ccccc1Br)NC1CCCC1	Shiga toxin inh 59, Cycloheximide cs 39
CC1(C)OC(=O)CC1C(=O)NCc1ccccc1 (centres undefined)	none
CCCc1nc(-c2cc3ccc(C)cc3[nH]c2=O)no1	Shiga toxin inh 59.4, AmpC detergent inconclusive, Cycloheximide cs 23.0
Cc1cccc2c1-c1sc(C(=O)Nc3nccs3)cc1CO2	Shiga toxin inh 118, AmpC detergent inconclusive, Cycloheximide cs 66
O=c1c2cn[nH]c2nc(SCc2cc(=O)n3cc(Br)ccc3n2)n1-c1ccc(Br)cc1	Cycloheximide cs 22
CN=c1scc(-c2ccco2)n1/N=C/c1ccc(O)c(O)c1	none
O=C(CSC(=S)N1CCSCC1)c1ccc(Cl)cc1	Shiga toxin inh 82, Cycloheximide cs 39
Cc1ccc(C(=O)NC(=S)NCc2cccnc2)c(C)c1	none
COc1ccc(CN(C(=O)c2cc3ccccc3oc2=O)C2CCCC2)cc1	AmpC detergent inconclusive
Cc1ccc(C(C)C)c(OCC(=O)Nc2ccc3c(c2)nc(CN2CCCC2)n3C)c1	none
CCN(CC)C(=O)CSc1nc2ccc(NC(=O)CSc3nnc(N)s3)cc2s1	none
CC12CCC3C(CCC4CC(O)CCC43C)C1CC(O)C2 (centres undefined)	none (no result: SARS PLpro yeast, AmpC no deterg, Shiga toxin inh, AmpC detergent, Cycloheximide cs)
Cc1cccc(C)c1-n1ncc(C(=O)NCCN2CCOCC2)c1C1CCN(C(=O)OC(C)(C)C)CC1	none (no result: SARS PLpro yeast, AmpC no deterg, Shiga toxin inh, AMA1 RON2 block, Cycloheximide cs)
O=C(COc1ccccc1)N/N=C/c1cc2c(cc1[N+](=O)[O-])OCO2	Cycloheximide cs 23.2
Cc1ccc(N2CC(=O)N(NC(=O)c3sc4nc(C)cc(C)c4c3N)CC2=O)cc1	none
O=C(CCc1ccccc1)Nc1ccc(F)cc1F	Shiga toxin inh 67, Cycloheximide cs 23
Cc1ccc(-c2ccnc(-c3ccc(O)cc3)n2)cc1	Shiga toxin inh 80, Cycloheximide cs 31
CCOC(=O)Nc1ccc2c(c1)nc(CN1CCCCC1)n2C	Cycloheximide cs 23 (no result: AMA1 RON2 block)
O=C(NN1CCOCC1)c1ccccc1Br	none
O=C1/C(=C/c2cccnc2)CCC/C1=C\c1cccnc1	none
CN(C(=O)COC(=O)c1nc(-c2ccccc2)n(-c2ccccc2)n1)C1CCS(=O)(=O)C1 (centres undefined)	none
COc1cc2oc(=O)cc(-c3ccc(-c4ccc(NC(C)=O)cc4)cc3)c2c(OC)c1OC	Shiga toxin inh 81, Cycloheximide cs 53 (no result: SARS PLpro yeast, AmpC no deterg, AmpC detergent, AMA1 RON2 block)
O=C(NNC(=O)c1ccccc1F)c1cccc(-n2cccc2)c1	none (no result: Shiga toxin inh, Cycloheximide cs)
CC(=O)N(C)c1ccc(NC(=S)NC(=O)/C=C/c2ccco2)cc1	none
Cc1ccc(S(=O)(=O)Nc2cccc(-c3cn4ccsc4n3)c2)cc1	Cycloheximide cs 9.6
CCOc1cccc(C2C(C(=O)c3ccco3)=C(O)C(=O)N2c2nnc(C)s2)c1 (centres undefined)	none (no result: Shiga toxin inh, Cycloheximide cs)
O=C(Nc1ccc(OC(F)F)c(Cl)c1)c1cccc(OC(F)F)c1	Shiga toxin inh 67, Cycloheximide cs 43
CCOC(=O)CC1(NC(=O)C2CCC(=O)N(CCc3ccccc3)C2)CCCCC1 (centres undefined)	Shiga toxin inh 30, Cycloheximide cs 20
Cc1ccc2c(Cl)cc(Cl)c(OCC(=O)N(C(C)C)C(C)C)c2n1	none
Cc1ccc(NS(=O)(=O)c2cc(C(=O)NCc3ccccn3)ccc2Cl)cc1C	none
COc1cc(C(=O)NC2CCCc3ccccc32)ccc1OCC(=O)Nc1ccc(F)cc1 (centres undefined)	none
O=C(O)c1ccc(-c2ccccc2Cl)o1	AmpC detergent inconclusive
CCOCCn1cnc2sc(C(=O)NCC(=O)OCC)c(C)c2c1=O	Shiga toxin inh 32, Cycloheximide cs 23
N/C(=N\OC(=O)c1ccc(Cl)c(Cl)c1)c1cccc(CSc2ccccn2)c1	Shiga toxin inh 62, Cycloheximide cs 29
BrC(=C\c1ccccc1)/C=N/N1CCN(Cc2ccccc2)CC1	AmpC detergent inconclusive, Cycloheximide cs 21.9
Cc1ccccc1CN1C(=O)c2ccccc2Sc2ccc(C(=O)OCc3ccco3)cc21	none (no result: SARS PLpro yeast, AmpC no deterg, Shiga toxin inh, AMA1 RON2 block, Cycloheximide cs)
Cc1ccc(C(=O)N2CCN(c3ccc(NC(=S)NC(=O)c4cccs4)cc3)CC2)cc1	none
O=C(c1cc2c(ccc3ccccc32)o1)N1CCCCC1	Shiga toxin inh 90, Cycloheximide cs 52
CCOC(=O)c1oc2ccccc2c1NC(=O)c1ccc(Cl)s1	AmpC no deterg 7.08µM, AmpC detergent inconclusive
COc1ccc(NC(=O)CCc2c(C)nn(-c3ccc(N4CCOCC4)nn3)c2C)cc1	none
O=C(COC(=O)c1ccccc1Br)NC1CCCCCCC1	none (no result: Shiga toxin inh, AmpC detergent, Cycloheximide cs)
Oc1ccc(Nc2nc(-c3ccc(Cl)cc3)cs2)cc1	Shiga toxin inh 110, Cycloheximide cs 47 (no result: SARS PLpro yeast, AmpC no deterg, AmpC detergent, AMA1 RON2 block)
Brc1ccc2[nH]c3c(N4CCc5ccccc5C4)ncnc3c2c1	Shiga toxin inh 71.6, Cycloheximide cs 49.3
Cc1cc(C(=O)CSc2cccc[n+]2[O-])c(C)n1-c1ccc(OC(F)F)cc1	Shiga toxin inh 58.7, Cycloheximide cs 54.4
CCCS(=O)(=O)N1CC(=O)N(c2cc(C)ccc2C)C(C)(C(=O)NC2CCCCCC2)C1 (centres undefined)	none (no result: SARS PLpro yeast, AmpC no deterg, Shiga toxin inh, AMA1 RON2 block, Cycloheximide cs)
Cc1n[nH]c(=S)n1/N=C/c1ccc(-c2ccccc2[N+](=O)[O-])o1	Cycloheximide cs 13
Cc1nc(-c2cccnc2)sc1C(=O)Nc1ccc(C(F)(F)F)cc1	none
O=C(CCN1C(=O)C2C3C=CC(C3)C2C1=O)Nc1ccc2ncccc2c1 (centres undefined)	Shiga toxin inh 64, Cycloheximide cs 45
CC(=O)N=C(N)Sc1nc2ccccc2[nH]1	Shiga toxin inh 67, Cycloheximide cs 48
Cc1onc(-c2c(F)cccc2Cl)c1C(=O)NCCO	none
COc1ccc(CCNC(=O)C2CCCN(S(=O)(=O)c3cc(C)ccc3OC)C2)cc1OC (centres undefined)	none
N/C(=N\OC(=O)c1cccc(Cl)c1)c1ccncc1	Shiga toxin inh 59, Cycloheximide cs 39
O=C(CN1CCN(c2ccc(O)cc2)CC1)N1CCc2ccccc21	none
O=C(NCc1ccco1)c1cc(-c2ccc3c(c2)OCO3)on1	Shiga toxin inh 109, Cycloheximide cs 42
Cc1ccc(/C=N/N2CCOCC2)s1	Shiga toxin inh 68.2, Cycloheximide cs 46.4
CCCS(=O)(=O)N1CCCC(C(=O)NCc2ccc(C)cc2)C1 (centres undefined)	none
COc1ccc(/C(N)=N/OC(=O)CC2CCCCC2)cc1	Shiga toxin inh 159, Cycloheximide cs 47
Cc1c(C(=O)Nc2ccncc2)sc2nc(-c3ccccc3)cn12	AmpC detergent inconclusive, Cycloheximide cs 18
